Laboratory results: PubChem BioAssay AID623946 (Vanderbilt Specialized Chemistry Center, 2012)
The source made the active and inactive calls.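 How the source made its calls: active means compounds whose rat M5 calcium response changes with dose, giving a fitted curve judged by the depositor; inactive means the rest, with no dose-dependent response.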

biological target: Muscarinic acetylcholine receptor M5 (Rattus norvegicus) (UniProt P08911); assay: rat M5 muscarinic receptor PAM counter-screen, SAR follow-up, selectivity assay for M4 PAM optimization project, CHO-K1 cells, calcium fluorescence, ACh EC20 (AID 623946); details: CHO-K1 rM5, calcium fluorescence, ACh EC20 potentiation; series mostly up to 30 µM
Sequence (P08911 whole entry, looked up): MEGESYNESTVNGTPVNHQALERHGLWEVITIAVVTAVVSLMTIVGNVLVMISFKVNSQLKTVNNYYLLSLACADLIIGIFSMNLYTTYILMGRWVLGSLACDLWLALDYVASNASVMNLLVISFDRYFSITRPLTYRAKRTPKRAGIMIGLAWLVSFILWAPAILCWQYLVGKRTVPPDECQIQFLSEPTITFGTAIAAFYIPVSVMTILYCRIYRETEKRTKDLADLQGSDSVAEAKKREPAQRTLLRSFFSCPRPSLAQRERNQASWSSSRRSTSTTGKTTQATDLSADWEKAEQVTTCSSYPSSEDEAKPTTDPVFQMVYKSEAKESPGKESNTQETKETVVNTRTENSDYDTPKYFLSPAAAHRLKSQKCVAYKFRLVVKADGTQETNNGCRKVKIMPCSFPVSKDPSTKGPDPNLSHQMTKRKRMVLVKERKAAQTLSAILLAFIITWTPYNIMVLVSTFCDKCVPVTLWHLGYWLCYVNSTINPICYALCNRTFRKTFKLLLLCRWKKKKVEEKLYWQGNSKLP

Structure (SMILES)	outcome
Cc1nc2sc(C(=O)NCc3ccncn3)c(N)c2c(C)c1Cl	inactive
Cc1nc2sc(C(=O)NCCc3ccncc3)c(N)c2c(C)c1Cl	inactive
Cc1nc2sc(C(=O)NCc3ccncc3)c(N)c2c(C)c1Cl	inactive
Cc1nc2sc(C(=O)NCc3ccc4c(c3)OCO4)c(N)c2c(C)c1Cl	inactive
Cc1nc2sc(C(=O)NC3CC3)c(N)c2c(C)c1Cl	inactive
Cc1nc2sc(C(=O)NCc3nccs3)c(N)c2c(C)c1Cl	inactive
COc1ccc(C)c2sc(NC(=O)c3ccncc3)nc12	inactive
Cc1nc2sc(C(=O)NCc3cccnc3)c(N)c2c(C)c1Cl	inactive
Cc1nc2sc(C(=O)NCc3cccc(F)c3F)c(N)c2c(C)c1Cl	inactive
Cc1nc2sc(C(=O)NCc3ccccc3)c(N)c2c(C)c1Cl	inactive
